# Test results as given in PubChem BioAssay (NCATS).
# Records with an inconclusive call do not appear. A call without a number means that no potency is given here. Calls of active or inactive are those of the source. Calls follow the shape of the dose curve; as a rule, active = well fitted inhibition curve with a large enough effect; inconclusive = small, poorly fitted or top-dose-only effect; inactive = no such curve, though single readings can be large or run the other way.
# Test: BET inhibitor-based combinations targeting novel dependencies in MECOM-rearranged (r) AML: HNT-34 cell line (AID 2202234); also: nearly all actives have a fitted effect of over 35% in size
# Conditions: HNT-34 AML viability, CellTiter-Glo luminescence, 48 h; series mostly up to 46 µM
# Outline: (§1)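 Cells at 500/well were exposed for 48 hr to MIPE v5.0 drugs as 11-point dose curves. Viability was read by CellTiter-Glo luminescence and normalized to DMSO and empty-well controls. Activity was expressed as AUC and per-cell-line Z-AUC.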
# Potency is read from the fitted curve at half-maximal effect.
row,Structure (SMILES),Potency
1,CCOC(=O)[C@@H](N)CCC(=O)N[C@@H](CSCc1ccccc1)C(=O)N[C@@H](C(=O)OCC)c1ccccc1,26300 nM (active)
2,CCOc1cc(N2CCC(O)CC2)ccc1Nc1ncc2c(n1)N(C)c1ccccc1C(=O)N2C,14800 nM (active)
3,Cc1c(C)c2c(c(C)c1O)CCC(C)(COc1ccc(CC3SC(=O)NC3=O)cc1)O2 (stereo not drawn),18600 nM (active)
4,C[C@H](NC(=O)Cc1cc(F)cc(F)c1)C(=O)N[C@H](C(=O)OC(C)(C)C)c1ccccc1,inactive
5,NC(=O)N1CCC(CC(=O)N2CCC([C@H]3c4ncc(Br)cc4CCc4cc(Cl)cc(Br)c43)CC2)CC1,11800 nM (active)
6,CC(Cc1ccc(O)c(O)c1)(NN)C(=O)O (stereo not drawn),inactive
7,CC(C)C[C@H](NC(=O)CNC(=O)c1cc(Cl)ccc1Cl)B(O)O,132 nM (active)
8,C=C(C)[C@@H]1CC[C@]2(C)CC[C@]3(C)[C@H](CC[C@@H]4[C@@]5(C)CC[C@H](O)C(C)(C)[C@H]5CC[C@]43C)[C@@H]12,inactive
9,Cc1ccc(S(=O)(=O)Nc2nc3ccccc3nc2Nc2ccc3nsnc3c2)cc1,inactive
10,Cc1ccc2c(=O)c3cccc(CC(=O)O)c3oc2c1C,inactive
11,C/C=C/C(=O)N(CC)c1ccccc1C,inactive
12,COC(=O)C1=C(C)NC(C)=C(C(=O)OCCN2CCN(C(c3ccccc3)c3ccccc3)CC2)C1c1cccc([N+](=O)[O-])c1 (stereo not drawn),23500 nM (active)
13,COc1ccc(-c2ccc3c(N4CCOCC4)nc(N4C[C@@H](C)O[C@@H](C)C4)nc3n2)cc1CO,934 nM (active)

# Test: BET inhibitor-based combinations targeting novel dependencies in MECOM-rearranged (r) AML: UCSD-AML1 cell line (AID 2202235); also: nearly all actives have a fitted effect of over 40% in size
# Conditions: UCSD-AML1 AML cells viability, CellTiter-Glo, 48 h; series mostly up to 46 µM
# Outline: as §1
row,Structure (SMILES),Potency
1,O=C1c2ccccc2-[n+]2ccc3c([nH]c4ccccc43)c21,1860 nM (active)
2,Cc1c(C(=O)NN2CCCCC2)nn(-c2ccc(Cl)cc2Cl)c1-c1ccc(Cl)cc1,inactive
3,O=C(O)CCC1CCC(c2cc(F)ccc2F)(S(=O)(=O)c2ccc(Cl)cc2)CC1 (stereo not drawn),inactive
4,CCOCC(O)COc1ccc(NC(=O)CC[S+](C)C)cc1 (stereo not drawn),inactive
5,C[C@H](NC(=O)c1sccc1OCc1ccc(Cl)cc1)c1ccccc1,inactive
6,CCOC(=O)[C@H](CCc1ccccc1)N[C@H]1CS[C@H](c2cccs2)CN(CC(=O)O)C1=O,inactive
7,CC(C)C[C@@H](N)[C@H](O)C(=O)N[C@H](C(=O)N[C@H](C(=O)N[C@@H](CC(=O)O)C(=O)O)C(C)C)C(C)C,inactive
8,Nc1nc2[nH]cc(CCc3ccc(C(=O)N[C@@H](CCC(=O)O)C(=O)O)cc3)c2c(=O)[nH]1,1050 nM (active)
9,CCC(=O)O[C@]1(C(=O)SCF)[C@H](C)C[C@H]2[C@@H]3C[C@H](F)C4=CC(=O)C=C[C@]4(C)[C@@]3(F)[C@@H](O)C[C@@]21C,inactive
10,C[C@H](NC(=O)[C@@H](O)c1cc(F)cc(F)c1)C(=O)N[C@@H]1C(=O)N(C)c2ccccc2-c2ccccc21,inactive
11,C[C@@H]1C(=O)O[C@H]2CC34[C@H]5C[C@@H](C(C)(C)C)C36[C@H](OC(=O)[C@@H]6O)O[C@@]4(C(=O)O5)[C@]21O (stereo partly drawn),inactive
12,CO[C@@H]1[C@@H](OC(N)=O)[C@@H](O)[C@H](Oc2ccc3c(O)c(NC(=O)c4ccc(O)c(CC=C(C)C)c4)c(=O)oc3c2C)OC1(C)C,inactive
13,Cc1[nH]nc2ccc(-c3cncc(OC[C@@H](N)Cc4ccccc4)c3)cc12,468 nM (active)
14,Cc1ccsc1C(=CCCN1CCC[C@@H](C(=O)O)C1)c1sccc1C,inactive
15,Clc1ccc(C(Cn2ccnc2)OCc2ccc(Sc3ccccc3)cc2)c(Cl)c1 (stereo not drawn),20900 nM (active)
16,OC1CCC(Nc2ncc3nc(Nc4c(F)cc(F)cc4F)n([C@@H]4CCOC4)c3n2)CC1 (stereo partly drawn),inactive
17,CO[C@@H](C(=O)N1Cc2[nH]nc(NC(=O)c3ccc(N4CCN(C)CC4)cc3)c2C1)c1ccccc1,148 nM (active)
18,C[C@H](NC(=O)Cc1cc(F)cc(F)c1)C(=O)N[C@H](C(=O)OC(C)(C)C)c1ccccc1,inactive
19,NC(=O)N1CCC(CC(=O)N2CCC([C@H]3c4ncc(Br)cc4CCc4cc(Cl)cc(Br)c43)CC2)CC1,3720 nM (active)
20,CC(Cc1ccc(O)c(O)c1)(NN)C(=O)O (stereo not drawn),inactive
21,CC(C)C[C@H](NC(=O)CNC(=O)c1cc(Cl)ccc1Cl)B(O)O,166 nM (active)
22,Oc1cc2c(cc1O)C1c3ccc(O)c(O)c3OCC1(O)C2 (stereo not drawn),20900 nM (active)
23,C=C(C)[C@@H]1CC[C@]2(C)CC[C@]3(C)[C@H](CC[C@@H]4[C@@]5(C)CC[C@H](O)C(C)(C)[C@H]5CC[C@]43C)[C@@H]12,inactive
24,Cc1ccc(S(=O)(=O)Nc2nc3ccccc3nc2Nc2ccc3nsnc3c2)cc1,inactive
25,Cc1ccc2c(=O)c3cccc(CC(=O)O)c3oc2c1C,inactive
26,COc1c(C)cnc(Cn2cnc3c(Cl)nc(N)nc32)c1C,209 nM (active)
27,CC1(CN2CCC(n3c(=O)[nH]c4ccccc43)CC2)OCc2ccccc2-n2cccc21 (stereo not drawn),inactive
28,C/C=C/C(=O)N(CC)c1ccccc1C,inactive
29,Oc1ccc(C2CCN(c3ccnc4ccccc34)CC2)cc1O,inactive
30,COC(=O)C1=C(C)NC(C)=C(C(=O)OCCN2CCN(C(c3ccccc3)c3ccccc3)CC2)C1c1cccc([N+](=O)[O-])c1 (stereo not drawn),inactive
